Measured values from PubChem BioAssay (NCI).
The panel holds about 83,000 compounds, 20% with a hit somewhere; the sample as a whole holds those more often.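 For each line, cells grew in 96-well plates with the test compound present at a single concentration for 48 hours.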 Unmarked numbers belong to inactive results. Activity calls are given as the source filed them. Rule for the calls: active = growth percent below 10; inactive = the rest.

Tested on: EKVX NSCLC
Assay: NCI-60 one-dose screen, 48 h (100 = growth as untreated, 0 = no growth, -100 = all killed)
Settings: 10 µM unless noted

SMILES	growth
O=C(c1ccccc1)C1OC1C(=O)c1ccccc1 (stereo not drawn)	81.3%
CC(C)=CC[C@@H]1CC2(CC=C(C)C)C(=O)C(OC3(C(=O)c4ccccc4)C(=O)C4(CC=C(C)C)C[C@@H](CC=C(C)C)C(C)(C)C(CC=C(C)C)(C4=O)C3=O)(C(=O)c3ccccc3)C(=O)C(CC=C(C)C)(C2=O)C1(C)C (stereo partly drawn)	2.26% (active)
CCCCc1nc(Cl)c(C2CC(c3ccc(S(N)(=O)=O)cc3)=NN2c2ccc(C#N)cc2)[nH]1 (stereo not drawn)	89.5%
COc1cc(Cl)cc(-c2nn(C(=O)NCCN3CCOCC3)cc2-c2ccncc2)c1	93.4%
O=[N+]([O-])c1ccc(N=Nc2c(NNc3ccc([N+](=O)[O-])cn3)cc(S(=O)(=O)O)c3ccccc23)nc1	91.1%
NC(=S)N1N=C(c2ccc(Cl)cc2)CC1c1cc2ccccc2[nH]c1=O (stereo not drawn)	109%
NC(=O)N/N=C\c1ccc([N+](=O)[O-])o1	75.2%
Cc1cc(N)cc(C)c1-c1c(Br)cc(N)cc1Br	51.8%
O=C1CCCN1C1CCN2CCCc3cccc1c32 (stereo not drawn)	102%
CCCCCCCCCCCCCCCC1=NCCN1	85.2%
C=CCCCCOc1cccc(/C=C2\N=C3SCCCN3C2=O)c1	95.9%
CC(CN1CCN(CC(C)Nc2ccnc3cc(Cl)ccc23)CC1)Nc1ccnc2cc(Cl)ccc12 (stereo not drawn)	67.3%
CCN1CCN(Cc2ccc(NC(=O)Nc3ccc(-n4ccc5c(NC(=O)c6ccccc6)nccc54)cc3)cc2C(F)(F)F)CC1	87.4%
N/C(=N\OC(=O)c1ccccc1)C(Cc1ccccc1)C(=O)NOC(=O)c1ccccc1 (stereo not drawn)	59.2%
C=CCN(CC#N)CC=C	100%
CCSc1cnnc2ccccc12	98.9%
CCN1C(=O)N(CC)C2C1NN=c1s/c(=C\c3ccc(Br)cc3)c(=O)n12 (stereo not drawn)	38.2%
OC(COCc1ccccc1)COCc1ccccc1	91.5%
N#CCCn1cnc2c(N)ncnc21	104%

SMILES	growth
CCOC(=O)Nc1ccc2nc(Sc3ccc(Cl)cc3)sc2c1	57.6%
O=C(O)CSc1ccc(NCc2oc(CO)cc(=O)c2O)cc1	106%
COc1cccc(N2CCN(c3ncnc4cc[nH]c34)CC2)c1	50.1%
CCCCc1nc(Cl)c(C2CC(c3ccc(S(N)(=O)=O)cc3)=NN2c2cc(Cl)cc(Cl)c2)[nH]1 (stereo not drawn)	51.3%
CS(=O)(=O)c1ccc(Cl)c([N+](=O)[O-])c1	104%
CC(C)CC(=O)C(CCc1ccccn1)C(C)C (stereo not drawn)	99.4%
CC(C)c1ccc(-c2cnc3nonc3n2)cc1	71.9%
Cc1ccc(Nc2cc(Cl)c([N+](=O)[O-])cc2[N+](=O)[O-])cc1	102%
COc1cc2c(=O)n(CCCN(C)C)c3c4cc[nH]c4ncc3c2cc1OC	51.1%
COc1cc(C2CC(c3ccc(C)cc3)=NN2C=O)ccc1Oc1nc2c(c(=O)n(C)c(=O)n2C)n1C (stereo not drawn)	80.1%
CC(C)CCSc1nc(-c2ccc(F)cc2)c(C#N)c(N2CCCCC2)n1	97.2%
FC(F)(F)c1nn[nH]n1	99.3%
CCN(CC)CCNC(=O)n1cc(-c2ccncc2)c(-c2cc(Cl)cc(OC)c2)n1	43.4%
CS(=O)(=O)c1ccc(C(=O)Nc2ccc(Cl)c(-c3ccccn3)c2)c(Cl)c1	23.5%
CCOC(=O)c1cc(N)nc2ccccc12	108%
CCCCCCCOc1cccc(/C=C2\N=C3SCCCN3C2=O)c1	92.7%
Cn1cnc([N+](=O)[O-])c1S(=O)(=O)Oc1ccccc1	103%
Cc1c(C(=O)CCl)c(=O)n(-c2ccccc2)n1C	76.8%
CCN(CC)c1cc(C)c(Cc2c(OC)ccc3ccccc23)cc1C	93.4%
